Screens: PubChem, several laboratories
Hsp70 activator = switches on Hsp70 transcription; AID 1203; activation, % at 10 µM; actives 0.04% (n = 200,000); HeLa Hsp70 promoter luciferase reporter, luminescence; scaled: vehicle 0, proteasome-inhibitor control 100%;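 active = activation above the mean across all tested compounds plus 3 SD, cutoff set per campaign, cut at about 5.5% in these data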
HIF act = HIF pathway transcriptional activation. activation, % at 7.5 µM (by protocol). actives 0.32% (n = 300,000). U2OS HRE-luciferase reporter, luminescence; normalized: DMSO 0%, desferrioxamine 100%. AID 1910;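 active = mean activation of at least 10% of the iron chelator positive control signal, with at least half of replicates also reaching 10%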
SMARCA2 act = increases SMARCA2 function in MMTV reporter cells; MG213 cells, MMTV-luciferase reporter, dexamethasone, overnight; AID 652017; actives 1% (n = 370,000); activation, % at 9.1 µM; in the data active = activation above about 7.8%
GAA850 FXN act = increases GAA850 frataxin promoter reporter activity. AID 540364. actives 0.56% (n = 360,000). activation, % at 6 µM. HEK293 lucGAA850 FXN promoter luciferase reporter, 24 h; percent of 10 µM SAHA response;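 active = activation above the average of all compounds screened plus 3 SD, cutoff fixed separately per campaign, cut at about 7.5% in these data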
GalR3 antag = blocks the human galanin receptor 3; HEK293 GalR3-CNG cAMP membrane potential fluorescence; galR3 body fused to GalR1 C-terminus; inhibition, % at 3 µM; O60755; actives 0.44% (n = 360,000);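 active = inhibition above the screen-wide average plus 3 SD, cut at about 13% in these data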;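 also: forskolin and galanin both at EC90 stimulate the cells; cAMP rise reported by CNG channel membrane potential dye signal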
Target sequence (O60755 1-299 limits assumed): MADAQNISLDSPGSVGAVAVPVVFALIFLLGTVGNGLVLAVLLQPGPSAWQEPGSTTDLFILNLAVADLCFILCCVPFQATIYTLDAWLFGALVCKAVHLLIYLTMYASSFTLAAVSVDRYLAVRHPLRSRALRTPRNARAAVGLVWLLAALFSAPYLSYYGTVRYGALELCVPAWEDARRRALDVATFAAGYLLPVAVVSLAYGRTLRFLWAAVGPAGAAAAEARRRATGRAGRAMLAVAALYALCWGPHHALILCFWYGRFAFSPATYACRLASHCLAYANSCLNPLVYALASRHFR
GAA30 counter = activates GAA30 frataxin promoter, counter-screen for GAA850 activators | actives 66% (n = 1,900) | activation, % at 6 µM | shares compounds with GAA850 FXN act | HEK293 lucGAA30 FXN promoter luciferase, 24 h; DMSO = 0%, 5 µM ipriflavone = 100%;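 active = mean activation above the mean of solvent-only control wells plus 3 SD, cut at about 22% in these data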;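 also: counterscreen of GAA850 promoter hits where activity marks nonselective or luminescence artifacts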
FXN GAA850 conf = GAA850 FXN promoter activation confirmation; HEK293 lucGAA850 FXN promoter luciferase reporter, 24 h; 100% = activation by SAHA; actives 86% (n = 1,900); activation, % at 6 µM; shares compounds with GAA850 FXN act;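 active = mean activation above a set limit taken from the primary screen, cut at about 8% in these data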
GalR3 antag conf = GalR3 (human) antagonism, confirmation; shares compounds with GalR3 antag; actives 59% (n = 1,600); AID 652245; inhibition, % at 3 µM; HEK293 GalR3 CNG cAMP biosensor, membrane potential fluorescence; galR3 fused to GalR1 carboxy tail; challenged with forskolin and galanin at EC90;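 active = inhibition above the primary screen's cutoff, the mean inhibition of all screened compounds plus 3 SD, cut at about 13% in these data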
CNG parental = counter-screen for GalR3 antagonists: nonspecific agonists in parental HEK-CNG cells | activation, % at 3 µM | HEK293-CNG parental cells, cAMP membrane potential fluorescence; normalised: DMSO wells 0%, forskolin wells 100% | actives 10% (n = 1,600) | shares compounds with GalR3 antag; in the data active = activation above about 1.3%
SMARCA2 conf = confirmation of SMARCA2 (BRM) function activators | shares compounds with SMARCA2 act | MG213 cells, MMTV-luciferase with dexamethasone, luminescence, overnight; MG213 cells expressing E1A, Rb sequestered; DMSO wells 0%, reference activator 100% | activation, % at 9.1 µM | actives 30% (n = 3,500) | AID 652260;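 active = activation above its plate's cutoff, the mean activation of tested wells plus 3 SD, cut at about 7.9% in these data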
VP16 Luc act = counter-screen for SMARCA2 activators: GAL4-VP16 luciferase reporter activation. activation, % at 9.1 µM. AID 686939. actives 41% (n = 3,500). shares compounds with SMARCA2 act. HEK293 GAL4-VP16 pG5luc reporter, luciferase luminescence; scaled: DMSO wells 0%, SAHA wells 100%;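 active = activation above the solvent-only control well mean plus 3 SD, averaged across control plates, cut at about 5.2% in these data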
Hits are given with their value; – = inactive; · = not tested or not shown. A selection: hits, their analogues and other compounds. The true share with any hit is near 2.2%.

SMILES | Hsp70 activator | HIF act | SMARCA2 act | GAA850 FXN act | GalR3 antag | GAA30 counter | FXN GAA850 conf | SMARCA2 conf | VP16 Luc act | others
COc1ccc(-c2cc(C(F)(F)F)nc(S(=O)(=O)CCCC(=O)Nc3cc(C)on3)n2)cc1OC | – | 12 | – | 10 | 18 | 58 | 83 | · | · | GalR3 antag conf=19;CNG parental=–
Nc1nc(Nc2ccccc2)sc1C(=O)c1ccccc1 | · | – | 11 | 22 | – | 102 | 107 | 12 | 8.1
COc1ccc(C2CC(=O)N(C)c3ccccc3S2)cc1OC (stereo not given) | – | – | 10 | 8.4 | – | 122 | 45 | 12 | 9.6
COc1cccc(-c2cnc3c(NC=O)cc(-c4cc(OC)c(OC)c(OC)c4)cn23)c1 | · | · | – | – | – | · | · | · | ·
COc1ccc(OC)c2sc(N3CCN(c4ccccc4)CC3)nc12 | – | – | – | 8.8 | 15 | 39 | 17 | · | · | GalR3 antag conf=–;CNG parental=–
Cn1nc(N)c2ncc(-c3ccc(Cl)cc3)nc21 | · | · | 9.1 | 9.7 | – | 99 | 30 | 8.9 | 7.7
COc1cc(C(=O)O[C@H]2CC(C)=CC[C@@]3(C)CC[C@@](O)(C(C)C)[C@H]23)ccc1O | · | – | – | 16 | 26 | 29 | 8.1 | · | · | GalR3 antag conf=21;CNG parental=–
CC(C)(C)C1=Nn2c(nnc2-c2ccc(C(C)(C)C)cc2)SC1 | · | · | – | · | · | · | · | · | ·
NC(=O)CC1C(=O)N(c2ccccc2)C(=S)N1NC(=O)c1ccccc1 (stereo not given) | · | – | 8.0 | 8.9 | – | 77 | 20 | – | –
COc1ccc(C(=O)OC(C)CN2CCOCC2)cc1 (stereo not given) | · | – | – | – | – | · | · | · | ·
O=CN1CCN(C(=O)C2CCN(c3ncnc4c3sc3cccc(F)c34)CC2)CC1 | · | · | – | · | · | · | · | · | ·
O=S1(=O)c2ccc(Br)cc2OC[C@H](Cc2ccccc2)N1Cc1cn(Cc2ccc(C(F)(F)F)cc2)nn1 | · | · | – | · | · | · | · | · | ·
COc1cc(-c2c(C#N)c(N)nc(SCc3ccncc3)c2C#N)cc(OC)c1OC | – | – | · | – | · | · | · | · | ·
COc1ccc2oc(=Nc3ccccc3)c(-c3nc4ccccc4[nH]3)cc2c1 | – | – | 11 | 7.9 | – | 109 | 39 | – | 9.8
CN1CC=C(c2ccccc2)N(c2ccc(Cl)cc2)C1=O | · | · | – | · | · | · | · | · | ·
COc1ccnc(Oc2ccc3ccccc3c2)c1C#N | – | – | 14 | 8.2 | – | 82 | 25 | – | 7.9
Cc1cc(C)c2c(N)c3cccc(C)c3nc2n1 | – | · | 28 | 8.0 | – | – | 143 | 347 | 6.1
Cc1cc(C)n(-c2nc(Nc3ccccc3)nc(-n3nc(C)cc3C)n2)n1 | – | – | – | – | – | · | · | · | ·
CC1(C(=O)NNC(=O)c2ccc(=O)oc2)CC1Br (stereo not given) | · | – | – | – | – | · | · | · | ·
COc1ccc(/C=C2\SC(=N)N(c3ccc(F)cc3)C2=O)cc1OC | – | – | – | 8.3 | 18 | – | 15 | · | · | GalR3 antag conf=17;CNG parental=–
Cc1ccc(C(=O)NCCCn2ccnc2)cn1 | – | – | – | – | · | · | · | · | · | GalR3 antag conf=–;CNG parental=–
COc1cccc(C(=O)N[C@H](C(=O)N2CCC[C@H]2C(=O)NCc2ccccc2)C(C)C)c1 | · | · | – | · | – | · | · | · | ·
CC(C)C[C@H](NC(=O)c1cccs1)C(=O)N1CCC[C@H]1C(=O)NCc1ccccc1 | · | · | – | · | – | · | · | · | ·
COc1cc(F)ccc1CN1CCC(C(=O)Nc2ccc(Oc3ccccc3)nc2)CC1 | · | – | – | – | – | · | · | · | ·
CCOc1ccc(C2C(C(=O)c3ccc(C)o3)=C(O)C(=O)N2c2nc(C)c(C(=O)OC)s2)cc1 (stereo not given) | · | – | – | 7.6 | 13 | 33 | 18 | · | · | GalR3 antag conf=15;CNG parental=–
SMILES | Hsp70 activator | HIF act | SMARCA2 act | GAA850 FXN act | GalR3 antag | GAA30 counter | FXN GAA850 conf | SMARCA2 conf | VP16 Luc act | others
O=C(O)c1ccc(N/N=C/c2cc3ccccc3nc2Cl)cc1 | · | – | 13 | 11 | – | 120 | 47 | – | 12
O=C1C2C3C=CC(C4CC34)C2C(=O)N1/N=C/c1ccc([N+](=O)[O-])o1 (stereo not given) | – | – | 9.3 | 9.6 | – | – | 12 | 10 | –
CN(C)CCNc1ccc2ncn3c4ccc(O)cc4c(=O)c1c23 | · | · | 15 | 8.4 | – | – | 26 | 141 | –
CC1CCN(c2ccccc2NC(=O)c2ccc([N+](=O)[O-])o2)CC1 | · | – | – | – | – | · | · | · | ·
CCN(CC)C(=O)CC[C@@H]1CC[C@]2(CCCN(C(=O)c3cccnc3)C2)O1 | · | · | – | · | · | · | · | · | ·
Cc1cc2c(c(=O)o1)[C@@]1(C(=O)N(C)c3ccccc31)C1=C(CC(C)(C)CC1=O)O2 | · | · | – | · | – | · | · | · | ·
O=C1c2ccccc2C(=O)N1CCCCCCc1ccccc1 | · | · | – | – | – | · | · | · | ·
CC(/C=N/NC(=O)Cc1cccs1)=C\c1ccco1 | – | – | – | – | – | · | · | · | ·
N#Cc1c(N)nc(SCc2ccncc2)c(C#N)c1-c1cccs1 | – | – | – | 9.9 | 75 | – | – | · | · | GalR3 antag conf=91;CNG parental=–
CN(C)C=Nc1nc2c(Br)ccc(Br)c2cc1C(=O)NCC(C)(C)C | · | · | – | · | · | · | · | · | ·
COc1ccc(C(=O)c2sc(Nc3ccccc3F)nc2N)cc1 | · | – | 16 | 8.1 | – | 81 | 43 | 11 | 12
Clc1ccc(-c2nnc(-c3ccco3)o2)cc1 | – | – | 13 | 12 | – | 108 | 41 | 8.0 | 8.3
CC(=O)Nc1ccc(S(=O)(=O)NCC2CCN(C(=O)C(=O)c3cccs3)CC2)cc1 | · | · | – | · | – | · | · | · | ·
O=C(/C=C(\Nc1cccc(OC(F)F)c1)c1ccccc1)c1ccccc1 | · | · | – | · | – | · | · | · | ·
O=C(C=C=Nc1ccccc1)C(=O)N=C=Cc1ccccc1 | · | – | – | 8.7 | 18 | 27 | 29 | · | · | GalR3 antag conf=–;CNG parental=–
COc1ccc(CCNC(=O)COC(=O)/C=C/c2cccs2)cc1 | – | – | – | – | · | · | · | · | · | GalR3 antag conf=–;CNG parental=–
